Assay results as given in PubChem BioAssay (NCI).
Compounds without any hit were thinned out: in the full panel of roughly 83,000, 20% have a hit.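 How to read the values: 0–100, growth inhibition (40 = 60% inhibited); 0, no net growth; -100 to 0, cell death (-40 = 40% of starting cells died; -100 = all dead).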 A number with no mark means an inactive call. The source made the active and inactive calls.

System: COLO 205 colon
Assay: NCI-60 one-dose screen, 48 h (100 = growth as untreated, 0 = no growth, -100 = all killed)
Conditions: 10 µM
Method: Cells are grown in 96 well plates and exposed to the test compound for 48 hours. Compounds are tested at a single concentration, which is 10^-5 M for most compounds. The reported endpoint is percent growth (GI% or GIPRCNT), where numbers from 0 - 100% represent growth inhibition, and numbers from -100% - 0 represent cell death. For example, a value of 40 represents 60% growth inhibition. A value of 0 means no net growth occurred over the course of the experiment. A value of -40 indicates 40% of cells at the beginning of the experiment died by the end of the experiment. A value of -100 means all cells are dead at the end of the experiment.
NCI-60 Human Tumor Cell Lines Screen was performed using the standard one-dose NCI protocol, which is described in more detail at https://dtp.cancer.gov/discovery_development/nci-60/default.htm.
Compounds with GIPRCNT values below 10 were considered active. Activity score was based on GIPRCNT using the following formula: […]
Score is 0 for GIPRCNT values of 100 or above, 50 for GIPRCNT values of 0, and 100 for GIPRCNT values of -100.

Q: For COc1ccc(-c2cc(-c3ccccc3)nc(SCCCCCCC(=O)NO)n2)cc1, which growth is on record?
A: 44.8%

Q: Cc1cc(=O)n2nnc3cc(C(F)(F)F)ccc3n12 was tested. Which growth did it give?
A: 108%

Q: For O=C1/C=C/[C@@H](O)[C@@H]2C[C@@H](O)C[C@H]2/C=C/CCC[C@@H](C(F)(F)F)O1, which growth is on record?
A: 22%

Q: For CCC(c1ccc(OC)cc1)C(CC)c1ccc(O)c(CN2CCN(C)CC2)c1 (stereo not given), which growth is on record?
A: -83.5% (active)

Q: With CCOC(=O)C1=CSC2=NC3=C(CCC/C3=C\c3cc(OC)c(OC)c(OC)c3)C(c3cc(OC)c(OC)c(OC)c3)N12 (stereo not given) as the compound, how does the growth read?
A: 52.7%

Q: With Nc1nc(Cn2c(-c3nonc3N)nc3ccccc32)nc(N2CCCCC2)n1 as the compound, how does the growth read?
A: 94.4%

Q: Which growth does the source give for COc1ccc2c(c1)C(=O)/C(=C/c1ncc([N+](=O)[O-])n1C)O2 here?
A: -47.5% (active)

Q: For O=[N+]([O-])c1ccc(/C(=C/c2ccccc2)[n+]2ccccc2)cc1, which growth is on record?
A: 114%

Q: With CS(=O)(=O)c1nccc(-c2c(-c3cccc(OCc4ccc(F)cc4)c3)nc3sccn23)n1 as the compound, how does the growth read?
A: 91.2%

Q: With O=C(CSc1nccc(Nc2cccc3ccccc23)n1)c1ccc(Cl)cc1 as the compound, how does the growth read?
A: 108%

Q: Which growth does the source give for CC(C)(C)OC(=O)CN1CCc2c(sc3ncnc(N/N=C/c4ccccc4Br)c23)C1 here?
A: 62.1%

Q: With CCCCCCCCCCOC(c1ccccc1)c1ccccc1 as the compound, how does the growth read?
A: 104%

Q: How did the growth turn out when CS(=O)(=O)c1nccc(-c2c(-c3cccc(OCCN4CCOCC4)c3)nc3sccn23)n1 was run?
A: 97.9%

Q: With CC(=O)OC1CC2C(C)(C)CCC[C@]2(C)C2=C1C(O)=C(C(C)C)C(=O)C2=O (stereo not given in full) as the compound, how does the growth read?
A: -38.5% (active)

Q: For Cc1cc(Br)nnc1Br, which growth is on record?
A: 100%

Q: How did the growth turn out when CCOC(=O)C1=CSC2=NC3=C(CCC/C3=C\c3ccc(Cl)cc3)C(c3ccc(Cl)cc3)N12 (stereo not given) was run?
A: 105%

Q: Which growth does the source give for c1ccc2c(c1)Cc1ccccc1N2CCN1CCCCC1 here?
A: 82.2%

Q: Which growth does the source give for NC1=NC(c2ccc(Cl)cc2)C2=C(N1)/C(=C/c1ccc(Cl)cc1)CCC2 (stereo not given) here?
A: 92%

Q: Which growth does the source give for O=C(/C=C/c1cccc(B(O)O)c1)c1cccc(B(O)O)c1 here?
A: -90.8% (active)

Q: Which growth does the source give for Cc1cn(-c2cc(F)cc(NC(=O)c3ccc(C)c(Nc4nccc(-c5cccnc5)n4)c3)c2)cn1 here?
A: 70.9%

Q: With CC(=O)[C@H]1CC[C@]2(C)[C@@H]1CC[C@@H]1[C@@]3(C)CC(CCC#N)(CCC#N)C(=O)C(C)(C)[C@@H]3CC[C@]12C as the compound, how does the growth read?
A: 106%

Q: How did the growth turn out when CCn1cc(CNc2ccc(C(=O)Nc3ccc4ccccc4c3)cc2)c(C)n1 was run?
A: 69.2%

Q: For CC(=O)/C(=C/c1ccc(Br)cc1)C(=O)c1ccccc1, which growth is on record?
A: 111%

Q: With COc1ccc(/C(C#N)=C/c2cccc(OC)c2OC)cc1 as the compound, how does the growth read?
A: 88.8%

Q: For Cc1cc(Cl)ccc1Nc1nc(C(F)(F)F)ccc1C(=O)N/N=C/c1cccc(O)c1, which growth is on record?
A: 28.2%

Q: How did the growth turn out when Cc1ccc(-n2nnnc2N)c(C)c1 was run?
A: 117%

Q: How did the growth turn out when Cc1c2c[n+](C(C)C)ccc2c(C)c2c1[nH]c1ccccc12 was run?
A: -6.61% (active)

Q: COC(=O)c1c[nH]c2cc(OC(C)C)c(OC(C)C)cc2c1=O was tested. Which growth did it give?
A: 108%

Q: Which growth does the source give for CNC(=O)c1cc(Oc2ccc3c(c2)sc2nc(-c4ccc(N)cc4)cn23)ccn1 here?
A: -11.1% (active)

Q: NC(=O)c1cccc(-n2ccc3cc(NC(=O)Nc4ccc(Cl)c(C(F)(F)F)c4)ccc32)n1 was tested. Which growth did it give?
A: 85.6%

Q: How did the growth turn out when CCCCC(CC)CN=C(N)NC(N)=NCCCCCCN=C(N)NC(N)=NCC(CC)CCCC (stereo not given) was run?
A: -79.8% (active)

Q: Which growth does the source give for CCOc1ccccc1/C=N\N=C\c1ccccc1O here?
A: 108%

Q: Which growth does the source give for COc1ccc(-c2cc(-c3cc(OC)ccc3OC)nc(N)c2C#N)cc1 here?
A: 57.1%

Q: CCCCN1C(=O)CC(SC2CC(=O)N(CCCC)C2=O)C1=O (stereo not given) was tested. Which growth did it give?
A: 102%

Q: How did the growth turn out when COc1cc(N)c2ncccc2c1SC was run?
A: 100%

Q: How did the growth turn out when CS(=O)(=O)c1nccc(-c2c(-c3cccc(OCCc4ccccc4)c3)nc3sccn23)n1 was run?
A: 103%

Q: How did the growth turn out when Cc1nc2n(c(=O)c1CCN1CCC(c3noc4cc(F)ccc34)CC1)CCC[C@@H]2O was run?
A: 96.7%

Q: How did the growth turn out when CN(C)CCCOc1ccc(OCCCN(C)C)c2c1C(=O)c1ccccc1C2=O was run?
A: -57.9% (active)

Q: With CCCCCC(=O)O[C@]1(C(C)=O)CCC2C3CCC4=CC(=O)CC[C@]4(C)C3CC[C@@]21C (stereo not given in full) as the compound, how does the growth read?
A: 13.3%

Q: Which growth does the source give for CC1=CC2C(C(O)CC3(C)C2CC(C)C32OCOC23COCO3)C2(C)C/C(=C/O)C(=O)C=C12 (stereo not given) here?
A: -14.4% (active)
